The record followed here is PubChem BioAssay.

Assay [1] relates to PRMT1 (protein arginine N-methyltransferase 1). As to the kind of experiment: PRMT1 binders on small-molecule microarrays, primary screen, biochemical, small-molecule microarray, 635 nm fluorescence (AID 1088).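 Further: binding of Prmt1 protein to compounds spotted on small-molecule microarray slides.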 The conditions noted are these: small-molecule microarray binding, higher = more signal.
Assay [2] can be described thus: yeast growth modulation, basal conditions, primary screen, YJM789 clinical isolate, OD600, 24 h (AID 1089).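 Further: growth of clinical yeast isolate S. cerevisiae YJM 789 seeded 1000 cells per well; test concentration not given here.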 The conditions noted are these: S. cerevisiae YJM789 growth, higher = more signal, called active from +8 up or from −8 down.
The nature of assay [3]: fission yeast growth modulation, primary screen, strain 972, OD600, 24 h, no modulator (AID 1090).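 Further: basal condition with compound alone and no growth modifier present; test concentration not given here.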 The conditions noted are these: S. pombe 972 growth, higher = more signal, called active from +8 up or from −8 down.
Assay [4] is described as follows: S. cerevisiae growth modulation with rapamycin, primary screen, strain BY4716, OD600, 96 h (AID 1091). Further: test concentration not given here. The conditions noted are these: higher = more signal, called active from +8 up or from −8 down.
In assay [5] the target is Torsin-1A-interacting protein 2 (Homo sapiens) (UniProt Q8NFQ8). As to the kind of experiment: LULL1 binders on small-molecule microarray, primary screen, cell lysate, human LULL1 lysate, 635/667 nm fluorescence (AID 1092).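 Further: probe is lysate of COS7 cells overexpressing human LULL1; score merges per-feature 667 nm fluorescence with signal-to-noise.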 Conditions: hLULL1 lysate binding, 635 nm fluorescence, higher = more signal.
Torsin-1A-interacting protein 2 (Homo sapiens), sequence (Q8NFQ8 whole entry, looked up): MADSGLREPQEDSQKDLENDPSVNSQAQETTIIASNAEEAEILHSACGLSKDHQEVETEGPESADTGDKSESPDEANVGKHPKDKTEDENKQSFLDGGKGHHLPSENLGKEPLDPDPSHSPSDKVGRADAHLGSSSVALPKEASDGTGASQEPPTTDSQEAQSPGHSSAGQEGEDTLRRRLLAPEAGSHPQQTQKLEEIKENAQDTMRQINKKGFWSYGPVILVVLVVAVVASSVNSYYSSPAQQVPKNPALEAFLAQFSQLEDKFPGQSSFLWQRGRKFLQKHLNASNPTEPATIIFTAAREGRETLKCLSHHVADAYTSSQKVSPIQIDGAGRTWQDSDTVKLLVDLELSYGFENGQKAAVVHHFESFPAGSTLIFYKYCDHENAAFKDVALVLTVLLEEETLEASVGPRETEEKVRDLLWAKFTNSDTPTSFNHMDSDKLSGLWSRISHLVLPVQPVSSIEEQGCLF
A short description of assay [6]: E. coli growth modulation, two-sided OD650, primary screen, E. coli filamentation project, strain DRC41, 24 h (AID 1093).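 Further: MC1000 strain lacking acrAB efflux and sulA so SOS filamentation is blocked; test concentration not given here.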 Conditions: OD650, 24 h, higher = more signal, called active from +8 up or from −8 down.
A short description of assay [7]: small-molecule microarray binders of probe aLefty2, primary screen, biochemical, biotinylated probe, 635/667 nm fluorescence (AID 1094).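 Further: score merges spot fluorescence near 667 nm with spot signal-to-noise ratio.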 Conditions: higher = more signal.
Assay [8] relates to Noggin (protein binding on small-molecule microarray). The experiment in a line: Noggin binders on small-molecule microarray, primary screen, biochemical, 635/667 nm fluorescence (AID 1095).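 Further: score merges 667 nm feature fluorescence with signal to noise over triplicate slides.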 Conditions: 635 nm fluorescence, higher = more signal.
For assay [9], the target named is Neurogenic locus notch homolog protein 3 (Homo sapiens) (UniProt Q9UM47). As to the kind of experiment: NOTCH3 binders on small-molecule microarray, primary screen, biochemical, 635/667 nm fluorescence (AID 1096). The conditions noted are these: NOTCH3 binding, 635 nm fluorescence, higher = more signal.
Neurogenic locus notch homolog protein 3 (Homo sapiens), sequence (Q9UM47 whole entry, looked up): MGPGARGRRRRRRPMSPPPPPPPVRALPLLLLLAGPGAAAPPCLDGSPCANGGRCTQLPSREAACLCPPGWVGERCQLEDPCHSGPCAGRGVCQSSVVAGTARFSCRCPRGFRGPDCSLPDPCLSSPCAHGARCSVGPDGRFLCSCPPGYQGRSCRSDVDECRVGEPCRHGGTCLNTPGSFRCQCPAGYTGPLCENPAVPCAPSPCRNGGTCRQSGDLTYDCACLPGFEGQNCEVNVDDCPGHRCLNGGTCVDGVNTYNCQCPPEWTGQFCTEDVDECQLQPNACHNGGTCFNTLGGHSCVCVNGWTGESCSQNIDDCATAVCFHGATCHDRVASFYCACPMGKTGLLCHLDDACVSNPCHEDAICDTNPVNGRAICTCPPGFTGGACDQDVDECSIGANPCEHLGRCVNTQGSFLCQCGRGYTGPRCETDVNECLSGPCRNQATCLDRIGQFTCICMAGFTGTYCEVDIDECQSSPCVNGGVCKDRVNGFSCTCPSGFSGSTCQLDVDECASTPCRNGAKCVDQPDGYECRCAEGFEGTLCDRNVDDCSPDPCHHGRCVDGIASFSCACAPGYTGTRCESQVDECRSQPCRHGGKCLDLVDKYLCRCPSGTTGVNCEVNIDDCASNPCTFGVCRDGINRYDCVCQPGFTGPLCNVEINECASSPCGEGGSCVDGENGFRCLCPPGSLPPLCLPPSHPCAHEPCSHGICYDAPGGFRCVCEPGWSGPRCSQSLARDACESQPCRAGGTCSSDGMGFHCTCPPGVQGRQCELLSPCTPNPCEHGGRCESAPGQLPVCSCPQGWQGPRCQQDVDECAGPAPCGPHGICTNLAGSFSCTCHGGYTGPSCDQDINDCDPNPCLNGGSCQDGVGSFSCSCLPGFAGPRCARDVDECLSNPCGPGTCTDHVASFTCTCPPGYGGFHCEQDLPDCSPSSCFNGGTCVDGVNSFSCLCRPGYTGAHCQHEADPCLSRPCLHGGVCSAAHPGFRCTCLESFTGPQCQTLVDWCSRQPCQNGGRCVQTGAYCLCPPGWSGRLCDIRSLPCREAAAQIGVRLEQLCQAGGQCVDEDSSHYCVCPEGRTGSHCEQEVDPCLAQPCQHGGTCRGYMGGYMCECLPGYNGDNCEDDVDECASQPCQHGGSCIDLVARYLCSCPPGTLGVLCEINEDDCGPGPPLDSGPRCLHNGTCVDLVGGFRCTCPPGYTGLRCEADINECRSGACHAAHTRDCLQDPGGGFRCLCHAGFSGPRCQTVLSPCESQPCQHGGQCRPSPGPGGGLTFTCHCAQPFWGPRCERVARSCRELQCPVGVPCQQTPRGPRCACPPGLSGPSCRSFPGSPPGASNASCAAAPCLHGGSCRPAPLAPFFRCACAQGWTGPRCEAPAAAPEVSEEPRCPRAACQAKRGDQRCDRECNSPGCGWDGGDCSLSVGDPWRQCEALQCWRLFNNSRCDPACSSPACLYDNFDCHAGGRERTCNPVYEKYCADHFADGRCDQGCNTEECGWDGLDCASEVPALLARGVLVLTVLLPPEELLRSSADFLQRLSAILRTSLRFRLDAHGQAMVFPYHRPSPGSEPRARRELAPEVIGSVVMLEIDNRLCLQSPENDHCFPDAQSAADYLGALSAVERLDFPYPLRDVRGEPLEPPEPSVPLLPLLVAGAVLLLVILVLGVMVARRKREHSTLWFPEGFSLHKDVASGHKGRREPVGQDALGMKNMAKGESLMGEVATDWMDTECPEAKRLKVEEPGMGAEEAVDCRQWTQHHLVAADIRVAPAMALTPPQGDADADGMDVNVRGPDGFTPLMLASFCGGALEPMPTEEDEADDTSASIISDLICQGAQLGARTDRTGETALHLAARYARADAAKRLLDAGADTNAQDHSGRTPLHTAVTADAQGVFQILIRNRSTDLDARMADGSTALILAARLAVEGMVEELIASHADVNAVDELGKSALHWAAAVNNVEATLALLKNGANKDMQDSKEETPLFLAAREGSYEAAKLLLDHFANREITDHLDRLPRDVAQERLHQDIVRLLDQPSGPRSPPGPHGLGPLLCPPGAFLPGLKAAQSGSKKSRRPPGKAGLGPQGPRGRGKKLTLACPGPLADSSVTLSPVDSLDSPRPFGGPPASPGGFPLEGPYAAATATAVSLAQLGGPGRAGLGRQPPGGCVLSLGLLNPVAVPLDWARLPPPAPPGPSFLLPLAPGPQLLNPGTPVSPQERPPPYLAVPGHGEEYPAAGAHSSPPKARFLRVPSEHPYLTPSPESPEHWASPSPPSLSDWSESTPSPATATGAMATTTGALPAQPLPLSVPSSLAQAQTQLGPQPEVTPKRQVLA
Assay [10] can be described thus: small-molecule microarray binders of probe aEGFR, primary screen, biochemical, biotinylated probe, 635/667 nm fluorescence (AID 1097).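 Further: probe is a biotinylated anti-EGFR antibody binding compounds printed on slides; score combines fluorescence near 667 nm and signal to noise of each spot.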 Conditions: higher = more signal.
The subject of assay [11] is Plasmodium falciparum Sir2 (PF13_0152, Sir2A). As to the kind of experiment: pfSir2 binders on small-molecule microarrays, primary screen, biochemical, small-molecule microarray, 635 nm fluorescence (AID 1098).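 Further: score merges spot fluorescence intensity with its signal-to-noise ratio.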 The conditions noted are these: small-molecule microarray binding, fluorescence 635 nm; higher = more signal.
A short description of assay [12]: small-molecule microarray binders of probe aDKK1, primary screen, biochemical, biotinylated probe, 635/667 nm fluorescence (AID 1099).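 Further: score merges 667nm spot fluorescence with signal to noise across triplicate slides; reference of the scale not given here.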 The conditions noted are these: higher = more signal.
A short description of assay [13]: small-molecule microarray binders of probe aCHRDL2, primary screen, biochemical, biotinylated probe, 635/667 nm fluorescence (AID 1100). The conditions noted are these: higher = more signal.
Assay [14] can be described thus: splicing luciferase reporter signal modulators, primary screen, spliceosome inhibition project, cell-based, HEK293, splice +/- reporter (AID 1101).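 Further: HEK293 cells carrying a splicing-competent luciferase reporter gene; test concentration not given here.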 The conditions noted are these: luminescence, 24 h, higher = more signal, called active from +8 up or from −8 down.
Assay [15] deals with Fibroblast growth factor 10 (Homo sapiens) (UniProt O15520). The experiment in a line: FGF10 binders on small-molecule microarrays, primary screen, biochemical, small-molecule microarray, 635 nm fluorescence (AID 1102). Conditions: FGF10 binding, fluorescence 635 nm, higher = more signal.
Fibroblast growth factor 10 (Homo sapiens), sequence (O15520 whole entry, looked up): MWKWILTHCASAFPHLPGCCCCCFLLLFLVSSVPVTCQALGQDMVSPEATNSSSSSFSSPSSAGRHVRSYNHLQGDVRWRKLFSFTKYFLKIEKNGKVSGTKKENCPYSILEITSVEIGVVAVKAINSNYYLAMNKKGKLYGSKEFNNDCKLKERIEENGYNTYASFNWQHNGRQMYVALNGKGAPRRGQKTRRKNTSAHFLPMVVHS
Assay [16] has as its system glycogen synthase kinase-3 (GSK3A per assay name; protocol says GSK3B). The experiment in a line: GSK3 binders on small-molecule microarrays, primary screen, biochemical, small-molecule microarray, 635 nm fluorescence, GSK3A (AID 1103). Further: the record names both GSK3A and GSK3B. Conditions: small-molecule microarray binding, fluorescence 635 nm; higher = more signal.
For assay [17], the target named is Epidermal growth factor receptor (Homo sapiens) (UniProt P00533). The experiment in a line: EGFR binders on small-molecule microarrays, primary screen, biochemical, small-molecule microarray, 635 nm fluorescence (AID 1104).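 Further: score merges 667 nm emission intensity with spot signal to noise over triplicate slides.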 Conditions: EGFR binding, higher = more signal.
Epidermal growth factor receptor (Homo sapiens), sequence (P00533 whole entry, looked up): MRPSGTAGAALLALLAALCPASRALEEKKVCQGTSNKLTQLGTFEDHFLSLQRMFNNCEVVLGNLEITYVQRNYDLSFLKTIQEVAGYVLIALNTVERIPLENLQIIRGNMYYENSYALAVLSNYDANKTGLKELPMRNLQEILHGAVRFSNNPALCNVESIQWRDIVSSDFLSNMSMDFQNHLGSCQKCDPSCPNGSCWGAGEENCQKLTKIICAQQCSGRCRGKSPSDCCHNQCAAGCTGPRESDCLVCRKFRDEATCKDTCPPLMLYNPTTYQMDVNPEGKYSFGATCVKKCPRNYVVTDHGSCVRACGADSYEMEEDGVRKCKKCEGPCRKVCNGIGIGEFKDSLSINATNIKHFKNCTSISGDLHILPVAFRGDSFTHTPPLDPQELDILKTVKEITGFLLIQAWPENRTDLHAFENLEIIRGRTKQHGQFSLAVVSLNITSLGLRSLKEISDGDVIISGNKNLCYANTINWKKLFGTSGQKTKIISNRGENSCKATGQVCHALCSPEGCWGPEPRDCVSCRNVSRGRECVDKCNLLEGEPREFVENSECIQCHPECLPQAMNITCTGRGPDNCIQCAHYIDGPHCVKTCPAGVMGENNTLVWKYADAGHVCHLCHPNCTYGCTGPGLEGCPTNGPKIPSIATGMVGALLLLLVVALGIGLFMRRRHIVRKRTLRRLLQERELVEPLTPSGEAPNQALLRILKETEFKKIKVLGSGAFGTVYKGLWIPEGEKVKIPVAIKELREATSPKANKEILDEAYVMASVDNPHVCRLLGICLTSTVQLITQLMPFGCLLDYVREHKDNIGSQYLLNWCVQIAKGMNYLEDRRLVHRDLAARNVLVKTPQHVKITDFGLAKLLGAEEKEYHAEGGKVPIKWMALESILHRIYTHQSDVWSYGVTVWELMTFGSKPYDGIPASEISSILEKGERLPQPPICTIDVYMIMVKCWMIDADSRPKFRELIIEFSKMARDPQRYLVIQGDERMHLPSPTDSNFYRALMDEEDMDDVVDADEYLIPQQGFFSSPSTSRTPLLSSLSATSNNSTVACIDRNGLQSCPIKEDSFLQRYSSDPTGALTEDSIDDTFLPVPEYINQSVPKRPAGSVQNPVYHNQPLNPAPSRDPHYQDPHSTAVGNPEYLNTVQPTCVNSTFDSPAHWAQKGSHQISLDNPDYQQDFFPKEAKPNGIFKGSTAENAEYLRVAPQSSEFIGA
In assay [18] the target is Follistatin-related protein 3 (Homo sapiens) (UniProt O95633). The experiment in a line: FSTL3 binders on small-molecule microarrays, primary screen, biochemical, small-molecule microarray, 635 nm fluorescence (AID 1105).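 Further: score merges emission near 667 nm and signal to noise per printed spot across three slides.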 Conditions: FSTL3 binding, higher = more signal.
Follistatin-related protein 3 (Homo sapiens), sequence (O95633 whole entry, looked up): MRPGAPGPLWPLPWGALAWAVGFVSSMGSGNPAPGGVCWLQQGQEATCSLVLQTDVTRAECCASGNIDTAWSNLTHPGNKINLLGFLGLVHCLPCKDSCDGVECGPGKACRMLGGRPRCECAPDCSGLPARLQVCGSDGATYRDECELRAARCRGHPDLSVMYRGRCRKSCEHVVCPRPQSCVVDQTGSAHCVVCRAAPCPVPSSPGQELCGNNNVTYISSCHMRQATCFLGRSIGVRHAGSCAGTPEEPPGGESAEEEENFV
Assay [19] concerns the target Dickkopf-related protein 1 (Homo sapiens) (UniProt O94907). The experiment in a line: DKK1 binders on small-molecule microarrays, primary screen, biochemical, small-molecule microarray, 635 nm fluorescence scan (AID 1106).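 Further: score merges emission near 667 nm with signal to noise over three replicate slides.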 The conditions noted are these: DKK1 binding, higher = more signal.
The subject of assay [20] is Inhibin beta A chain (activin A). The experiment in a line: INHBA (activin A) binders on microarrays, primary screen, biochemical, small-molecule microarray, 635 nm fluorescence scan (AID 1107).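 Further: mouse activin A protein probed at 4.33 µg/mL on printed slides; score merges bound-protein fluorescence near 667 nm with spot signal-to-noise.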 Conditions: small-molecule microarray binding, higher = more signal.

Molecules are shown by their SMILES. The source made the active and inactive calls.

Dickkopf-related protein 1 (Homo sapiens), sequence (O94907 whole entry, looked up): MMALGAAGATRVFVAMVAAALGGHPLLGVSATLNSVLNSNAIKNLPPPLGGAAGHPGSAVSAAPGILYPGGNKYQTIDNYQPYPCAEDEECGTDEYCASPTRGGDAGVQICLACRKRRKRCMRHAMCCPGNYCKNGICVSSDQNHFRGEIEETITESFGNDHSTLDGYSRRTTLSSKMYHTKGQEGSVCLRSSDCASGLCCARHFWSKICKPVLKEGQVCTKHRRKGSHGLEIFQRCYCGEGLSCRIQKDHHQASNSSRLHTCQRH

For `CCOC(=O)NN=C1C[C@@H](O)[C@@H](O)[C@@H]2[C@@H]3C(=O)N(C(C)(C)C)C(=O)[C@@H]3CC[C@@H]12`, the composite z-score in assay [1] was -0.172; in assay [5] it was -0.786; in assay [7] it was -0.0569; in assay [8], 0.261; in assay [9], -0.861; in assay [10] it was 0.0021. For the same compound, the composite z-score in assay [11] is -0.241; in assay [12], 0.166; in assay [13] it was 0.599; in assay [15], 0.34; in assay [16], -1.09; in assay [17] it was 0.43. Moreover, the composite z-score is -1 in assay [18], -0.567 in assay [19] and -2.83 in assay [20]. In addition, the z-score was -1.04 (inactive) in assay [2]; 0.213 (inactive) in assay [3]; -0.626 (inactive) in assay [4]; 0.572 (inactive) in [6]; 0.172 (inactive) in [14].

Consider `COC(=O)[C@H](C)NC(=O)CCC1CC(OC(=O)NCc2cccc3ccccc23)CC2(CCCC(COC(=O)NCCc3ccc(Cl)cc3)O2)O1` (stereo not given in full), for which the composite z-score was 1.27 in assay [1]; 1.57 in assay [5]; -0.145 in assay [7]; 0.328 in assay [8]; 1.13 in assay [9]; -0.0967 in assay [10]. Besides, the composite z-score was -0.0744 in assay [11]; -0.299 in assay [12]; -0.444 in assay [13]; 0.794 in assay [15]; 0.69 in [16]; 0.381 in assay [17]. In addition, the composite z-score is 0.494 in [18], 0.302 in assay [19] and -0.131 in assay [20]. For the same compound, the z-score is -0.915 (inactive) in assay [2]; -0.253 (inactive) in [3]; 0.511 (inactive) in assay [4]; 0.129 (inactive) in assay [6]; -0.875 (inactive) in assay [14].

As for `C=CC[C@]1(C(=O)NCc2ccccc2)N=C(c2ccc(OCCCO)cc2)O[C@H]1c1ccccc1`, the composite z-score was 1.55 in assay [1]; 3.28 in [5]; -0.0238 in [7]; 0.119 in assay [8]; 0.778 in assay [9]; -0.137 in assay [10]. In addition, the composite z-score in [11] is 0.689; in assay [12], 0.213; in assay [13], 1.06; in assay [15], 0.462; in [16], 0.165; in assay [17], -0.29. For the same compound, the composite z-score is 0.291 in [18], -0.328 in assay [19] and 0.173 in assay [20]. Besides, the z-score in assay [2] was 0.159 (inactive); in assay [3], -0.46 (inactive); in assay [4], 6.37 (inactive); in assay [6], 0.568 (inactive); in assay [14], 0.332 (inactive).

As for `COC(=O)[C@H](C)NC(=O)CCC1CC(OC(=O)NCc2ccc3c(c2)OCO3)CC2(CCCC(COC(=O)NCCOc3ccccc3)O2)O1` (stereo not given in full), the composite z-score in assay [1] is 1.55; in [5], 1.57; in [7] it was -0.147; in assay [8] it was 0.737; in assay [9], 1.07; in [10] it was -0.165. Moreover, the composite z-score is 0.46 in assay [11]; -0.211 in assay [12]; -0.636 in assay [13]; 0.658 in assay [15]; 1.29 in [16]; 0.536 in assay [17]. Besides, the composite z-score was determined as 0.649 in [18], 0.679 in assay [19] and 0.0689 in assay [20]. In addition, the z-score is -1.31 (inactive) in [2]; 0.26 (inactive) in [3]; 0.303 (inactive) in assay [4]; -1.16 (inactive) in [6]; -2.8 (inactive) in [14].

As to `COc1ccc([Si](C)(C)[C@@H]2[C@@H](CC(=O)N3CCC[C@H]3CO)O[C@]3(C(=O)N(Cc4cccc(N5CCC5=O)c4)c4ccccc43)[C@H]2C)cc1`, the composite z-score in assay [1] was 1.54; in [5], 2.64; in assay [7] it was -0.0204; in assay [8] it was 1.5; in assay [9] it was 1.15; in assay [10], -0.0953. The composite z-score in [11] is 1.71; in [12], -0.264; in [13], 0.363; in [15], 0.118; in assay [16], 0.773; in assay [17] it was 0.144. In addition, the composite z-score came out at 0.7 in [18], 0.726 in [19] and 0.245 in assay [20]. Moreover, the z-score is -0.569 (inactive) in assay [2]; -0.184 (inactive) in assay [3]; 0.284 (inactive) in [4]; 0.37 (inactive) in assay [6]; -0.399 (inactive) in assay [14].
